Screening results from PubChem.
This is a sample that favours compounds with a hit; in the whole collection about 11% have one here.
AMA1 RON2 block: disrupts binding of P. falciparum AMA1 to RON2. AlphaScreen AMA1-biotinylated RON2 peptide binding. Potency, µM (doses to about 58.2 µM), actives largely listed as inhibitors. 0.2% of 360,000 active. AID 720542; also: nearly all actives have a fitted effect of over 45% in size
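AMA1 (3D7) with his tag at 25 nM final met compounds first, then biotinylated RON2 peptide at 25 nM; detection used donor plus acceptor beads, 10 µg/mL apiece, read by AlphaScreen after 30 min at room temperature.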
HCV inhibitor: inhibitors of hepatitis C virus infection; Huh7.5.1 HCVcc-Cre infection, luciferase reporter, 44 h; Potency, µM (highest dose often 41.8 µM), hits mostly inhibitors; 3.4% of 340,000 active; AID 651820
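Reporter virus HCVcc-Cre (~0.5 moi) infects cells exposed to compound; seeding density 1,000 cells/well with 4 h settling beforehand. Luminescence, 15 sec read, taken 44 h post-infection following a 15 min RT substrate incubation.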
Pf growth 96h: P. falciparum growth inhibition at 96 hour, primary screen for plastid delayed-death inhibitors | P. falciparum luciferase reporter growth, 96 h | Potency, µM (top dose mostly 28.7 µM), hits mostly inhibitors | 6.9% of 320,000 active
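Plates of compound plus infected erythrocytes (2% hematocrit, 0.05% parasitemia final) incubate 96 hours, 37 C, 5% CO2. Detection reagent added; reduced luminescence from the parasites' luciferase reporter flags inhibition.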
Pf growth 48h: inhibits P. falciparum growth in the first generation, 48 h; 5.9% of 310,000 active; Potency, µM (highest dose often 28.7 µM), actives largely listed as inhibitors; P. falciparum luciferase growth in erythrocytes, 48 h; AID 504832
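In quantitative HTS format, infected erythrocytes bearing luciferase-reporter parasites were treated for a single generation at 37 C. Luminescence after adding detection reagent served as the growth measure.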
A number is an active result; i = inactive; ? = inconclusive; nt = no result shown. Calls follow the shape of the dose curve; as a rule, active = well fitted curve in the direction sought with a large enough effect; inconclusive = small, poorly fitted or top-dose-only effect, or another doubt; inactive = no such curve, though single readings can be large; an effect the other way counts as inactive or inconclusive.

SMILES	AMA1 RON2 block	HCV inhibitor	Pf growth 96h	Pf growth 48h
COC1CCCCC1Nc1cc(C)cc(C)c1 (stereo unspecified)	i	i	13µM	nt
O=C(O)C1Cc2c([nH]c3ccccc23)C(c2ccc3c(c2)OCO3)N1 (stereo unspecified)	i	i	9.28µM	i
COc1ccc(C(=O)Nn2c(SCC(=O)c3ccccc3)nc3ccccc3c2=O)cc1	i	?	i	i
COc1ccc(-c2csc(NC(=O)C3COc4ccccc4O3)n2)cc1OC (stereo unspecified)	i	11µM	?	i
O=C(NCc1ccccc1CN1CCCC1)c1ccc(Cl)c(S(=O)(=O)N2CCCC2)c1	i	12.6µM	11.7µM	13.1µM
O=c1oc(C2(O)CCCCC2)cc2ccccc12	i	i	nt	nt
Cc1ccc(NC(=S)N(CCCN(C)C)Cc2cc3cc4c(cc3[nH]c2=O)OCO4)c(C)c1	i	i	?	9.3µM
Cc1ccc(S(=O)(=O)N2C[C@]3(O)C[C@@H]4C(=O)N(c5ccccc5)C(=O)[C@@H]4C[C@]3(OC(=O)Nc3c(C)noc3C)C2)cc1	i	nt	nt	nt
COc1ccccc1C(=O)N(Cc1sccc1C)C1CCS(=O)(=O)C1 (stereo unspecified)	i	i	2.08µM	i
CCOc1ccc(NC(=O)c2ccc(-c3csc(C)n3)cc2)cc1	i	?	i	i
COc1cc(/C=C2\C(=N)N3N=C(S(C)(=O)=O)SC3=NC2=O)ccc1OCCOc1ccccc1C	i	i	?	10µM
Fc1cccc(C2CCCCN2Cc2nc(C3CC3)no2)c1 (stereo unspecified)	i	i	?	i
CN(Cc1ccc2nonc2c1)Cc1nc(CC2CC2)no1	i	i	2.3µM	i
O=C(Nc1nc(-c2ccccn2)cs1)c1cccc(S(=O)(=O)N2CCOCC2)c1	i	3.5µM	?	1µM
